Results from PubChem BioAssay AID1645851 (National Center for Advancing Translational Sciences (NCATS), 2021).
Hit rate of the full screen: of about 140,000 compounds, about 1,200 (0.86%) were called active. Cut-off read from the data, not from the text of the source: active = activity change below about -25%; inactive = the rest. The list comes from a sample in which actives are over-represented; it also holds similar structures and randomly drawn compounds.

Target: Inositol hexakisphosphate kinase 1 (Homo sapiens) (UniProt Q92551)
Sequence (Q92551 whole entry, looked up): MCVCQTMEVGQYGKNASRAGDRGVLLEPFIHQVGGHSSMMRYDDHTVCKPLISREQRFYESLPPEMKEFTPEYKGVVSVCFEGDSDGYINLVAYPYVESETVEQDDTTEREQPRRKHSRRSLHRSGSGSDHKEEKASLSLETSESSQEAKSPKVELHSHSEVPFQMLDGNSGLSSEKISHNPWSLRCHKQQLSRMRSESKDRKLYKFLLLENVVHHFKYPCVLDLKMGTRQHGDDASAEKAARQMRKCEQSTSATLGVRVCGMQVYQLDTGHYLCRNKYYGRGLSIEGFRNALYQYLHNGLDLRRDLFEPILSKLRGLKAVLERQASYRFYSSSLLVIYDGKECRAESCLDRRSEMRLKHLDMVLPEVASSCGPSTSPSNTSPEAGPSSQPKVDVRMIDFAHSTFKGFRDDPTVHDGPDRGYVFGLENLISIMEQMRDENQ
Assay: Primary qHTS assay for small molecule inhibitors of Inositol hexaphosphate kinase 1 (IP6K1); note: series mostly up to about 58 µM
Conditions: ADP-Glo luminescence, 2 h, stronger effect = lower value
Description: Assay Provider: Huijun Wei, M.S., Ph.D. School of Medicine, Johns Hopkins University, Baltimore, MD Inositol hexakisphosphate kinases (IP6Ks) catalyze pyrophosphorylation of inositol hexakisphosphate (IP6) into inositol 5-diphospho-1,2,3,4,6-pentakisphosphate (IP7), which is involved in numerous areas of cell physiology including glucose homeostasis, blood coagulation and neurological development. Inhibition of IP6Ks may be effective for the treatment of Type II diabetes, thrombosis, and psychiatric disorders. We performed a quantitative high throughput screen (qHTS) of 158,410 compounds for IP6K1 inhibitors using ankinase activity ADP-Glo Max assay. […] Medicinal chemistry SAR efforts in three chemical series identified potent IP6K1 inhibitors, which were further validated in an orthogonal LC-MS IP7 analysis.
PROTOCOL TABLE SEQUENCE No. (e.g., 1, 2, 3, etc.); […] (e.g., Cells, Incubation, Reagent, etc.); VALUE and DESCRIPTION. 1. Reagent, 3 uL of 1.3 mM ATP and 130 uM IP6 mixture in assay buffer was dispensed to a white, 1536-well assay plate. 2. Compound, 23 nL of compounds of the top two doses (57.5 uM and 19.1 uM final concentration) of the libraries were dispensed into the mixture using the Kalypsis pintool. 3. Reagent, 1 uL of 2.4 uM IP6K1 was dispensed to the assay plates. 4. Incubation, 2 hr incubation at room temperature. 5. Reagent, 2 uL of ADP-Glo reagent was added to the wells. 6. Incubation, 1 hr incubation at room temperature. 7. Reagent, 4 uL or ADP-Glo substate was added to the wells. 8. Incubation, 45 min incubation at room temperature. 9. Detection, luminescence signal was detected using the ViewLux microplate imager (PerkinElmer).
% is set by controls: 0 for no effect and ±100 for the full control effect.

SMILES	activity change
O=C1CCN(C(=O)[C@H](Cc2ccccc2)NC(=O)NC2CCCCC2)CCCOCCN1	9.58% (inactive)
Cn1c(CCC(=O)N2CC[C@H](CO)[C@H](O)C2)nc2cccnc21	-2.6% (inactive)
O=C(C1CC1)N1CCC(N2CC(OCC3CC3)C23CCOCC3)CC1 (centres undefined)	-1.99% (inactive)
CC1=C[C@@H](CNC(C)C)[C@H](C(C)C)C[C@H]1Cc1nnc(-c2ccc(C)cc2)o1	-3.97% (inactive)
CCN(Cc1ccccc1)C(=O)CCc1ccc2c(c1)CN(C(=O)NC(C)C)CCO2	-13.8% (inactive)
Cc1cc(N2CCC3(CC2)CC(c2ccccc2)C(=O)N3C)ncn1 (centres undefined)	10.4% (inactive)
N#Cc1ccc(CN2CC(Oc3ccc(F)cc3F)C2)cc1	-14.3% (inactive)
CCC(=O)Nc1cccc(-c2nc3cc(C)ccc3o2)c1	-27.3% (active)
COc1ccc(C2Cn3nnc(C(=O)N4CCC(C(=O)NCc5ccc(C)cc5)CC4)c3CO2)cc1 (centres undefined)	-5.17% (inactive)
Cc1ccc(Cl)cc1NC(=O)CN1C(=O)NC(c2ccc(Cl)cc2)C2=C1COC2=O (centres undefined)	-3.73% (inactive)
CCOC(=O)c1ccc(NC(=O)c2c(NCc3cccs3)sc3c2CCCC3)cc1	-31.3% (active)
COc1ccc(-c2nc(CCNC(=O)c3ccc(Br)o3)cs2)cc1	-32.8% (active)
O=c1cc(N2CCOCC2)oc2c(Nc3cccc(Cl)c3)nccc12	-31% (active)
COc1ccc(Nc2cnc3ccc(-c4ccc(OC)nc4)nn23)cc1	-13.5% (inactive)
Cc1nc2c(c(C)nn2-c2ccccc2)c(C)c1CCC(=O)NCCc1ccc(Cl)cc1	11.8% (inactive)
COc1ccccc1-c1cc(-c2cn[nH]c2)c2onc(C)c2n1	-25.3% (active)
O=C(NCC1CCOCC1)Nc1cccc(Cl)c1	18.6% (inactive)
CCCS(=O)(=O)N1CCC(N2CC(OCCOC)C23CCCCC3)CC1 (centres undefined)	-5.2% (inactive)
Cc1nn(-c2ccccc2)c2c1C(C)N(C1CCN(C(=O)C(C)C)CC1)C2=O (centres undefined)	2.6% (inactive)
CCc1ccccc1N1CC(c2nc3ccccc3n2CCCCOc2ccccc2)CC1=O (centres undefined)	-28.8% (active)
CN(c1ccccc1)c1cc(=O)c2ccnc(-c3ccc(CO)cc3)c2o1	-7.57% (inactive)

SMILES	activity change
Cc1oc(C(O)c2ccccc2)nc1C(=O)Nc1ccc2c(c1)CC(=O)N2 (centres undefined)	9.78% (inactive)
COC(=O)[C@H](NC(=O)C1=C[C@@H](NC(=O)CS(=O)(=O)c2ccccc2)[C@@H](O)[C@H](O)C1)C(C)C	22% (inactive)
CCc1cccc(NC(=O)c2cnc(N3CCOCC3)c3ccccc23)c1	-10.5% (inactive)
CCOc1ccccc1C(=O)N1CCC(Oc2ncccc2C(=O)N(C)C)C1 (centres undefined)	17.8% (inactive)
O=C(NCc1cccc(Cl)c1)c1ccc2nccn2c1	-8.99% (inactive)
Cn1ncc2c(C(=O)N3CCN(c4ncccn4)CC3)cc(-c3ccc(C(F)(F)F)cc3)nc21	2.25% (inactive)
Cc1ccc2c(c1)N(CC(=O)NCCCN1CCCCC1)C(=O)c1cccnc1O2	-101% (active)
CSCC(=O)N1CCC2(CC1)CC(c1ccccc1)CN(C)C2 (centres undefined)	3.1% (inactive)
CCOC(=O)c1ccc(NC(=O)c2c(NCc3cccc(OC)c3)sc3c2CCC3)cc1	8.31% (inactive)
O=C(OCc1ccccc1)N1CCOCC12CCN(Cc1ccncc1Cl)CC2	13% (inactive)
CC(=O)Nc1ccc(S(=O)(=O)N[C@H]2CO[C@H]3[C@@H]2OC[C@@H]3n2nnnc2-c2ccc(N(C)C)cc2)cc1	2.63% (inactive)
CN(C)c1ccc(CN(C)C2CCc3ccccc3C2)cc1 (centres undefined)	-16.7% (inactive)
COCCNC(=O)c1cc(-c2cccc(Cl)c2)on1	-0.0295% (inactive)
Cc1ccccc1C(=O)N1CCCC(C(=O)N2CCC(N3CCOC3=O)CC2)C1 (centres undefined)	-1.11% (inactive)
CN1C(=O)CC(c2ccccc2)C1=O (centres undefined)	10.2% (inactive)
CCOc1ccc(CC(=O)NC2CCN(c3cc(-c4ccc(F)cc4)[nH]n3)CC2)cc1OCC	22.5% (inactive)
CN1C[C@H](NS(C)(=O)=O)CCC[C@@H](C(=O)N(C)Cc2cccnc2)CC1=O	5.58% (inactive)
COC[C@H]1C[C@@H](NC(=O)c2ccc(C#N)cc2)[C@H](O)[C@@H]1O	-1.35% (inactive)
COc1ccccc1NC(=O)c1cc(S(=O)(=O)NCCc2ccccc2)ccc1F	14.4% (inactive)
CN(C)c1ccc(CN2CCC(N3Cc4ccccc4C3=O)CC2)cc1	-12.5% (inactive)
CCOc1cccc(CC(=O)N2CCc3c([nH]c4ccccc34)C2c2ccc(F)cc2)c1OCC (centres undefined)	2.13% (inactive)

SMILES	activity change
C[C@H]1[C@@H]2[C@@H](O)C([C@H](C)C(=O)NC3CCCC3)CC[C@@]2(C)CC[C@@H]1NC(=O)c1ccc(C#N)cc1 (some centres undefined)	8.22% (inactive)
C#C[C@]1(O)CC[C@H]2[C@@H]3CCC4=C/C(=N/O)CC[C@@H]4[C@H]3CC[C@@]21CC	-79.6% (active)
CCOC(=O)c1ccc(NC(=O)CCS(=O)(=O)c2ccc(C)cc2)cc1	-30% (active)
COc1ccc(-c2nn(CC(=O)Nc3ccccc3F)c3c2cnc2ccc(F)cc23)cc1	6.83% (inactive)
CNC(=O)[C@@H]1C[C@@H](n2cc(CNC(=O)Nc3cccc(Cl)c3C)nn2)CN1	11.8% (inactive)
CCOC(=O)c1ccc(NC(=O)c2nc(SCc3ccc(F)cc3)ncc2Cl)cc1	-10% (inactive)
N#CSc1cc(SC#N)c(N)nc1N	-42.8% (active)
O=C(Nc1cc(-c2ccncc2)nn1-c1ccccc1)c1ccccc1F	-7.37% (inactive)
Cc1cc(C)cc(N2CCC(NS(=O)(=O)c3cn(C)c(C)n3)C2=O)c1 (centres undefined)	-1.58% (inactive)
N#Cc1ccc(C(=O)Nc2ccc([C@H]3OCC(=O)N(Cc4cccnc4)[C@@H]3CO)cc2)cc1	-3.68% (inactive)
COc1ccccc1C(=O)N1CCCC2(C1)Nc1cccnc1NC2=NCc1ccccc1 (centres undefined)	6.92% (inactive)
COc1ccc2ncc3c(-c4ccc(C)c(C)c4)nn(CC(=O)NC4CCCC4)c3c2c1	-25.8% (active)
CCOC(=O)c1ccc(NC(=O)CSc2nc3c([nH]c4ccccc43)c(=O)n2C)cc1	32.9% (inactive)
NC(=O)Cn1ccc2cc(OCC3CCN(C(=O)C4CCCC4)CC3)cnc21	-2.13% (inactive)
CC(C)OCCCNC(=O)c1cc(-c2ccc(C(F)(F)F)cc2)nc2c1cnn2C	-2.02% (inactive)
O=c1cc(-c2ccccn2)oc2c(-c3ccccc3F)nccc12	-14.4% (inactive)
Cc1cccc(C(=O)NCCC2CCN(C(=O)Nc3ccc(F)cc3F)CC2)c1	-7.16% (inactive)
FC(F)(F)c1ccc(CN2CCC3(CC(c4cccc(C(F)(F)F)c4)=NO3)C2)cc1 (centres undefined)	-5.41% (inactive)
COc1ccc(NC(=O)N2CCC(CC(=O)NCc3ccccc3)C2)cc1OC (centres undefined)	-12.4% (inactive)
C=CCCC(=O)N1CCC2(CCCN(Cc3cccc(F)c3F)C2=O)C1 (centres undefined)	-2.13% (inactive)
Cc1ccc(-c2ccc3nnc(CNC(=O)c4ccccn4)n3n2)cc1	-2.05% (inactive)

SMILES	activity change
Cc1cc(Cl)ccc1OCC(=O)N1CCc2n[nH]c(=O)n2CC1	-14.4% (inactive)
CN(CC1CCN(CCc2cccc(F)c2)CC1)C(=O)c1cn2cccnc2n1	28.9% (inactive)
CC(C)Cn1c(=O)c(C(=O)NCc2ccc(F)cc2)nc2cccnc21	8.42% (inactive)
COc1ccc2[nH]c3c(c2c1)CCNC31CCN(C(=O)c2ccccc2)CC1	15.7% (inactive)
COc1ccc(Nc2ccnc(N3CCCC(C(=O)NCc4ccc(C(F)(F)F)cc4)C3)n2)cc1 (centres undefined)	-7.37% (inactive)
O=c1c2ccccc2n(Cc2cccc(Cl)c2)c(=O)n1Cc1ccccc1	-26% (active)
COc1ccc(-c2nc(-c3ccccc3)nc3c2CN(C(=O)c2ccc(C)cc2)CC3)cc1	6.25% (inactive)
O=C(CN1C(=O)c2cccnc2Oc2ccc(Cl)cc21)NCCc1ccccc1	-2.8% (inactive)
O=C(CC1CCCN(c2cnn(CC3CC3)c(=O)c2)C1)N1CCCC1 (centres undefined)	15.7% (inactive)
COC(=O)c1ccc(NC(=O)CCc2c(C)nc3c(c(C)nn3-c3ccc(C)cc3)c2C)cc1	33% (inactive)
Cc1ccccc1N1CCCN(Cc2nc(-c3ccccn3)no2)CC1	-0.56% (inactive)
COc1cc(C(=O)NCCS(=O)(=O)N2CCN(c3ccccc3)CC2)cc(OC)c1OC	23.9% (inactive)
CO[C@H]1C=CO[C@@]2(C)Oc3c(C)c(O)c4c(O)c(c(/C=N/N5CCN(C)CC5)c(O)c4c3C2=O)NC(=O)/C(C)=C\C=C[C@H](C)[C@H](O)[C@@H](C)[C@@H](O)[C@@H](C)[C@H](OC(C)=O)[C@@H]1C	-33.1% (active)
COc1ccc(-c2ccc3ncc(Nc4ccc(C(F)(F)F)cc4)n3n2)cn1	-13.9% (inactive)
CN(c1ccccc1)c1cc(=O)c2ccnc(NC3CCOCC3)c2o1	-36.2% (active)
COC(=O)c1ccc(CO[C@H]2CCC=C3C[C@@H](O)CC[C@@]32C)cc1	17.7% (inactive)
O=C(NCC1CN(C(=O)c2cnccn2)CC12CCOCC2)N1CCCC1 (centres undefined)	5.72% (inactive)
CN(C)[C@@H]1C(=O)C(C(N)=O)=C(O)[C@@]2(O)C(=O)C3=C(O)c4c(O)ccc(Cl)c4[C@@H](O)[C@H]3C[C@@H]12	-40.7% (active)
CC(C)CCNC(=O)c1cnc2c(c1)N(Cc1ccccc1)CCC2	3.22% (inactive)
COc1ccc(-c2nn(CC(=O)NC3CCCC3)c3c2cnc2ccc(F)cc23)cc1	19.4% (inactive)
Cc1ccncc1C(=O)N1CCC(Cn2c(C)cnc2-c2cccnc2)CC1	7.69% (inactive)
